SMILES strings stand for the structures. Inconclusive results are not listed. Where a call stands in place of a potency, no number is given. The source made the active and inactive calls. The call rests on the fitted dose curve; in most records, active means well fitted cell-killing curve with a large enough effect; inconclusive means small, poorly fitted or top-dose-only effect; inactive means flat fitted curve, though single readings scatter.
Potency means the concentration at half of the fitted maximal effect.

The assay in a line: Cell Viability - LYMP2-019 (AID 973). Further: nearly all actives have a fitted effect of over 55% in size. To be noted: LYMP2-019 lymphoblastoid cell line viability; series mostly up to 92.2 µM. An excerpt:
NIH Chemical Genomics Center [NCGC]
NIH Molecular Libraries Screening Centers Network [MLSCN]
National Institutes of Environmental Health Sciences [NIEHS]
National Toxicology Program [NTP]
We have developed a 1536-well cell-based assay for quantitative high throughput screening (qHTS) against a number of cell lines to determine in vitro cytotoxicity of small molecules. This particular assay uses a human lymphoblastoid cell line (LYMP2-019) purchased from Coriell Institute for Medical Research.
NCGC Assay Protocol Summary:
The CellTiter-Glo luminescent cell viability assay (Promega) is a homogeneous method to measure the number of viable cells in culture. The end point readout of this assay is based on quantitation of intracellular ATP, an indicator of metabolic activity, using the luciferase reaction. Luciferase catalyzes the oxidation of beetle Luciferin to oxyluciferin and light in the presence of ATP. The luminescent signal is proportional to amount of ATP present.
Using the CellTiter-Glo luminescent cell viability assay, the amount of cellular ATP was measured in the lymphoblastoid cell line with complete culture medium following compound treatment for 24 hours. The assay was performed in opaque white Kalypsys 1536-well plates. In the screen, tetraoctylammonium bromide was used as positive control. Library compounds were measured for their ability to cause acute toxicity in the cell line, as reflected by a decrease in intracellular ATP levels, in a concentration-dependent manner. […] AC50 values were determined from concentration-response data modeled with the standard Hill equation.
qHTS protocol for CellTiter Glo lymphoblastoid cellular assay
[Step] [Parameter] [Value] [Description]
1. Reagent; 5 uL; 2500 lymphoblastoid cells/well
2. Time; 5 hr; 37 C incubation
4. Controls; 23 nL; Tetraoctylammonium bromide 6.4pM to 92 uM
5. Time; 24 hr; 37 C incubation
6. Reagent; 5 uL; CellTiter Glo reagent
7. Time; 30 min; Room Temperature
8. Detection; Luminescence; Viewlux plate reader
Keywords: cell viability, cytotoxicity, lymphoblastoid cell line, luminescence, NTPHTS, NTPHTS_NCGC, NIEHS, DSSTox, MLSMR, MLSCN, NIH Roadmap, qHTS, NCGC
As to `O=CC(=O)c1ccccc1`, the Potency result was “inactive”. Under `CC(=O)c1ccc(Cl)c(Cl)c1Cl` stands “inactive”. Under `C=CC(C)(O)CCCC(C)CCCC(C)CCCC(C)C` (stereo not given) stands “inactive”; under `Cc1ccc(N)cc1[N+](=O)[O-]`, “inactive”; under `COc1ccc(C)cc1N`, “inactive”.

With `Cc1ccc(C(=O)O)cc1[N+](=O)[O-]`, the Potency entry is “inactive”. As for `O=C(Cl)c1ccc([N+](=O)[O-])cc1`, the Potency entry was “inactive”. Under `CCCCC(CC)COP(=O)(OCC(CC)CCCC)OCC(CC)CCCC` (stereo not given) stands “inactive”; under `NC(=O)Nc1nc2ccccc2[nH]1`, “inactive”; under `c1ccc2c(c1)ccc1ccccc12`, “inactive”. On to `Oc1cc2c(cc1O)[C@H]1c3ccc(O)c(O)c3OC[C@@]1(O)C2`, for which the Potency is 39.8 µM (active).

Turning to `CCOC(=O)C1OC1c1ccccc1` (stereo not given), the Potency result was “inactive”.

On to `O=C1OC(=O)c2ccccc21`, for which the Potency result was “inactive”. For `OCC(CBr)(CBr)CBr`, the Potency entry is “inactive”. As to `CC(=O)OCc1ccc2c(c1)OCO2`, the Potency entry is “inactive”. Under `c1c[nH]cn1` stands “inactive”; under `COc1cc(-c2ccc(N=C=O)c(OC)c2)ccc1N=C=O`, “inactive”; under `c1ccc(COCc2ccccc2)cc1`, “inactive”. Consider `OCC(CO)(CBr)CBr`, for which the Potency result is “inactive”. Turning to `Cc1ccc2ccc3cccc4ccc1c2c34`, the Potency result is “inactive”. Regarding `C=Cc1cccc(C)c1`, the Potency result was “inactive”. For the molecule `CC(C)COC(=O)COc1cc(Cl)c(Cl)cc1Cl`, the Potency entry is “inactive”. For `CCCCCCN`, the Potency result is “inactive”. On to `c1ccc(Nc2cccc3ccccc23)cc1`, for which the Potency entry is “inactive”.

Consider `O=C(O)c1ccc([N+](=O)[O-])cc1`, for which the Potency entry is “inactive”.

For `CC(C)(C)C(=O)C1C(=O)c2ccccc2C1=O`, the Potency entry was “inactive”. Under `Cc1ccc(O)c(N)c1` stands 39.8 µM (active).

As for `Cc1cc2nc(N)sc2cc1C`, the Potency entry is “inactive”.

Turning to `CCc1ccc(C(c2ccc(CC)cc2)C(Cl)Cl)cc1`, the Potency entry is “inactive”.

As for `c1cc2c3c(c1)ccc1cccc(c13)C2`, the Potency result is “inactive”. Under `CC(=O)CC(=O)Nc1ccccc1` stands “inactive”; under `O=C(OCc1ccccc1)c1ccccc1O`, “inactive”; under `C=C1CC[C@H](O)C/C1=C/C=C1\CCC[C@]2(C)[C@@H]([C@H](C)CCCC(C)C)CC[C@@H]12`, 39.8 µM (active). In the case of `Brc1cc(Oc2cc(Br)c(Br)c(Br)c2Br)c(Br)c(Br)c1Br`, the Potency entry was “inactive”. On to `OC1CCCCC1`, for which the Potency result is “inactive”. On to `O=c1[nH]ncc2ccccc12`, for which the Potency result was “inactive”. As for `CCCCOC(=O)COc1ccc(Cl)cc1Cl`, the Potency entry is “inactive”. The same measure for `C1CCCNCC1`: “inactive”; for `Nc1cnn([C@@H]2O[C@H](CO)[C@@H](O)[C@H]2O)c(=O)n1`: “inactive”. As for `Brc1ccc(-c2ccccc2)cc1`, the Potency result is “inactive”.

The values are drawn from PubChem BioAssay (NCATS).
